Bioassay records: PubChem BioAssay, National Center for Advancing Translational Sciences (NCATS)
Shown is part of a subset that was picked to be rich in hits.
FH mod: Identification of activators of human fumarate hydratase by quantitative high-throughput screening. Fumarate hydratase, mitochondrial (Homo sapiens), P07954. FH coupled MDH/diaphorase resazurin fluorescence, 15 min. Potency, µM (doses to about 79.9 µM), for inactives: at the highest dose activity change, negative = inhibition, usual class: inhibitors. 54,000 compounds, 0.22% hits. AID 1347055, 2019; note: potency is the fitted concentration of half-maximal effect; % is set by controls: 0 for no effect and ±100 for the full control effect; the screen sought activators but most active calls are inhibition curves; nearly all actives have a fitted effect of over 45% in size
NTMT1 inhibitor: blocks human N-terminal methyltransferase 1 activity. AID 1645870. 59,000 compounds, 2.5% hits. Q9BV86. NTMT1 MTase-Glo SAH luminescence, purified enzyme. Potency, µM (doses to about 114 µM), without a hit: at the highest dose activity change, negative = inhibition, hits mostly inhibitors;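 note: potency is the fitted concentration of half-maximal effect; plate controls were DMSO vehicle for no effect and no enzyme for full effect; nearly all actives have a fitted effect of over 65% in size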
Target sequence (Q9BV86 whole entry, looked up): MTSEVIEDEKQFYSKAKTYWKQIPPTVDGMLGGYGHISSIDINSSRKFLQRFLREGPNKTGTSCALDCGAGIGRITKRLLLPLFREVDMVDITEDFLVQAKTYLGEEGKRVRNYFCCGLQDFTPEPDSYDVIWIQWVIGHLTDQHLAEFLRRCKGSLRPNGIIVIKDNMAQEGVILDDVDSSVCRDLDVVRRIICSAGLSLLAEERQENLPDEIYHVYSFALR
PTAP-TSG101 blk: inhibitors of HIV-1 PTAP binding to human TSG101, validation; Fluorescence polarization, FITC-PTAP peptide/Tsg101, 20 min; Potency, µM (series often up to 115 µM), actives largely listed as inhibitors; 44,000 tested, under 10 active; AID 1347069; note: potency is the fitted concentration of half-maximal effect; 0% is about no effect
Target sequence (Q99816 whole entry, looked up): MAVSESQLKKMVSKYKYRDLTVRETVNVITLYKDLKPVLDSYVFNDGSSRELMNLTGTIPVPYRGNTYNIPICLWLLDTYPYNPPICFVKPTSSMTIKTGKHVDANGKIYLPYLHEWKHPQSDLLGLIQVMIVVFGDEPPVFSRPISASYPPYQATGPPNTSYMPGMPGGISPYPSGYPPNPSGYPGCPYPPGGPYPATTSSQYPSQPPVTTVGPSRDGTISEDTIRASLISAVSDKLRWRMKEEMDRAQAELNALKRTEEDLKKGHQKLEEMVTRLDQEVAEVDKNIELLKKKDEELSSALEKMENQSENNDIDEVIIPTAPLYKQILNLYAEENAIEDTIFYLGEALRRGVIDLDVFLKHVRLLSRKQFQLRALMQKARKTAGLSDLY
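qHTS FP binding, 20 min r.t.: 10 uM Tsg101 domain + 50 nM FITC-PTAP peptide, pH 7.5 HEPES buffer with TCEP and EDTA.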
GALK inh: inhibits human galactokinase; P51570; recombinant GALK, Kinase-Glo ATP luminescence, 1 h; Potency, µM (doses to about 57.5 µM), without a hit: top-dose activity, negative = inhibition, actives largely listed as inhibitors; 44,000 tested, under 10 active; AID 1347072;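 note: plate controls were full GALK reaction for no effect and reaction lacking GALK for full effect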
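Compounds were pinned into ATP buffer, then GALK-galactose mix was added (final 5 nM enzyme, 35 uM ATP, 100 uM galactose, pH 8.0). After 1 h at room temperature, Kinase-Glo Plus was added and luminescence read.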
B2AR arrestin ag: agonists recruiting beta-arrestin to human beta2-adrenergic receptor | Potency, µM (series often up to 46.1 µM), actives largely listed as activators | 44,000 tested, under 10 active | P07550 | HTLA Tango cells, beta-arrestin recruitment, luciferase luminescence, 18 h;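 note: potency is the fitted concentration of half-maximal effect; 0% = DMSO and full agonism = EC100 isoproterenol or metaproterenol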
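Tango cells expressing recombinant beta2-AR and beta-arrestin were treated with compounds (up to 46 microM titration) in DMEM with 1% FBS for 18 hr at 37 degrees C. Beta-arrestin recruitment drove tTA-dependent luciferase, read by luminescence; curves were fitted and classed.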
GALC G270D up: enhancers of human galactocerebrosidase G270D mutant activity in cells; P54803; 145M-Twi-hGALC-G270D cells (Twitcher mouse brain line with human GALC G270D), HMU-beta-Gal fluorescence, 48 h; Potency, µM (series often up to 57.5 µM), actives largely listed as activators; 45,000 compounds, 0.1% hits; AID 1159614; note: potency is the fitted concentration of half-maximal effect; 0% is about no effect; nearly all actives have a fitted effect of over 65% in size
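Live 145M-Twi cells (Twitcher mouse brain-derived, GALC-null) stably expressing human GALC-G270D, with a wild-type GALC line, were compound-treated. Residual GALC activity was then read as fluorescence from 0.1 mM final HMU-β-gal at pH 5.2; higher signal means activation.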
An asterisk follows results filed as active; i = inactive; ? = inconclusive; . = not tested or not shown; ! = not active in a repeat; [ ] = another dose, or the depositor's remark. Calls come from the whole dose curve; as a rule, active = well fitted curve in the direction sought with a large enough effect; inconclusive = small, poorly fitted or top-dose-only effect, or another doubt; inactive = no such curve, though single readings can be large; an effect the other way counts as inactive or inconclusive.

SMILES	FH mod	NTMT1 inhibitor	PTAP-TSG101 blk	GALK inh	B2AR arrestin ag	GALC G270D up
O=C(Nc1cccc(C(F)(F)F)c1)Nc1cccs1	-8%	4%	i	-10%	i	i
COc1cc(-c2nc(Nc3ccc(F)c(F)c3)c3ccccc3n2)c(F)cn1	.	5%[57.5 µM]	.	.	.	.
O=C(NCc1ccccc1)c1ccc(NC(=O)N2CCSc3ncccc32)cc1	-7%	89µM*	i	1%	i	i
COc1cc2c3cc1Oc1cc(ccc1O)C[C@@H]1c4c(cc(OC)c(O)c4Oc4ccc(cc4)C[C@@H]3N(C)CC2)CC[N+]1(C)C	-6%[53.3 µM]	?	.	.	.	i
CC[N+](CC)(CC)CCOc1ccc(/C=C/c2ccccc2)cc1	?	28µM*	.	.	.	i
Cc1[nH]nc2ccc(-c3cncc(OC[C@@H](N)Cc4ccccc4)c3)cc12	?	25µM*!	.	.	.	.
Cc1[nH]c(/C=C2\C(=O)Nc3ccccc32)c(C)c1CCC(=O)O	0%	?	.	.	.	.
CC1CCN(S(=O)(=O)c2cc(C(=O)NCCc3ccccc3)n(C)c2)CC1	-31%	-17%	i	3%	i	i
CC1CCC2(NC1)OC1C(O)C3C4CCC5CC(O[C@@H]6O[C@H](CO)[C@@H](O)[C@H](O)[C@H]6O[C@@H]6O[C@@H](C)[C@H](O)[C@@H](O)[C@H]6O)CCC5(C)C4CCC3(C)C1C2C (stereo partly specified)	11%[20.6 µM]	6%[12.6 µM]	.	.	.	.
CCCS(=O)(=O)c1nc(S(=O)(=O)c2ccc(C)cc2)c(N(CC)CC)s1	-25%	0%	i	5%	i	7.9µM*
O=C(Cc1ccccc1)Nc1sc2c(c1C(=O)Nc1ccccc1Cl)CCCC2	5%	89µM*	i	-2%	i	i
CCOc1ccc(-c2cn3c(n2)sc2cc(C(=O)NCCCN(CC)CC)ccc23)cc1	8%	40µM*	i	0%	i	i
Cc1cc(C)cc(C(=O)Nc2ccc(-c3cn4cccnc4n3)cc2)c1	2%	?	i	8%	i	i
CCOC(=O)C1=CCCCC1S(=O)(=O)Nc1ccc(F)cc1Cl (stereo unspecified)	.	-5%	.	.	.	.
CCOc1cccc(C2Nc3ccccc3-c3cc(C)nn32)c1O (stereo unspecified)	-12%	0%	i	1%	i	i
Cc1cc2oc(=O)c(CC(=O)O)c(C)c2c2occ(-c3ccccc3)c12	-20%	28µM*	i	6%	i	i
Oc1ccc(C2CCN(c3ccnc4ccccc34)CC2)cc1O	-13%[53.3 µM]	10µM*!	.	.	.	.
CN1CCC(c2c(O)cc(O)c3c(=O)cc(-c4ccccc4Cl)oc23)C(O)C1 (stereo unspecified)	3%	35µM*	.	.	.	.
O=C(Nc1ccc(Cl)c(Cl)c1)Nc1nnc(-c2cccnc2)s1	.	22µM*	.	.	.	.
Cc1ccc(-c2nc3ccccc3[nH]2)cc1NC(=O)COc1cccc(C)c1C	12%	-16%	i	0%	i	i
N#CC1=C2SCN(C3CCCCC3)CN2C(=O)CC1c1ccc(Cl)cc1 (stereo unspecified)	-27%	25µM*	i	8%	i	i
CN(C)[S+](=O)([O-])c1ccc(-c2cncc(NC(=O)c3cccs3)c2)cc1	.	-3%	.	.	.	.
Cc1ccc(-n2ncc(C(=O)N3CCN(c4cccc(C)c4C)CC3)c2C2CCNCC2)c(C)c1	-6%	79µM*	i	-2%	i	i
COc1c2cc(c(O[C@@H]3O[C@H](CO)[C@@H](O)[C@H](O)[C@H]3O)c1OC)CCCCC(O)CCc1ccc(O)c-2c1 (stereo partly specified)	-27%[53.3 µM]	?	.	.	.	.
Cc1cccc(C)c1Nc1c(-c2ccccn2)nc2ccc(Cl)cn12	-4%	13%	i	4%	i	i
SMILES	FH mod	NTMT1 inhibitor	PTAP-TSG101 blk	GALK inh	B2AR arrestin ag	GALC G270D up
Cc1cccc(C)c1Nc1c(-c2ccc(O)cc2)nc2sccn12	32µM*	-8%	i	-7%	i	i
Cc1c(C(=O)N(C)c2cccc(C(F)(F)F)c2)sc2nc3n(c(=O)c12)CCCCC3	?	-8%	45µM*	4%	i	i
FC(F)(F)c1ccccc1-c1nc(NCc2ccc(-c3cccc4ccccc34)cc2)c2ccccc2n1	.	11%	.	.	.	.
Cn1nnc2c(N3CCN(c4cccc(C(F)(F)F)c4)CC3)ncnc21	6%	4%	i	0%	i	i
CC(C)CCC[C@@H](C)[C@H]1CC[C@H]2[C@@H]3CC=C4C[C@@H](OC(=O)NCCN(C)C)CC[C@]4(C)[C@H]3CC[C@]12C	-20%	22µM*	.	.	.	.
COc1cc2ccccc2cc1C(=O)Nc1ccc2oc(-c3cccc(Cl)c3Cl)nc2c1	-9%	79µM*	i	0%	i	i
FC(F)(F)c1ccccc1-c1nc(NCc2ccc(-c3ccc(Cl)cc3)cc2)c2ccccc2n1	.	18%	.	.	.	.
O=C(c1ccccc1F)N1c2nc(-c3ccco3)nn2C2(CCCCC2)[C@@H]2CCCC[C@@H]21	-17%	50µM*	i	-5%	i	i
CC(C)=CC[C@@H](O)C1=CC(=O)c2c(O)ccc(O)c2C1=O	-5%[53.3 µM]	50µM*!	.	.	.	.
COc1cc(N2CCC(N3CCN(C)CC3)CC2)ccc1Nc1ncc(Cl)c(Nc2ccccc2P(C)(C)=O)n1	?	0%	.	.	.	.
C=C1CC[C@@H]2C(C)(C)CCC[C@@]2(C)[C@@H]1CC/C(=C/C(=O)OC)COC(C)=O	0%[53.3 µM]	9%[29.8 µM]	.	.	.	.
CC(C)c1ccc(Nc2ncnc3c2nc2n3CCCC2)cc1	-8%	79µM*	i	0%	i	i
CN(C)c1cc(NC(=O)CNC(C)(C)C)c(O)c2c1C[C@H]1C[C@H]3[C@H](N(C)C)C(=O)C(C(N)=O)=C(O)[C@]3(O)C(=O)C1=C2O	.	40µM*	.	.	.	.
Cc1c(C(=O)Nc2ccc(N3CC(C)OC(C)C3)nc2)cccc1-c1ccc(OC(F)(F)F)cc1 (stereo unspecified)	5%	5%[57.5 µM]	.	.	.	.
Fc1cccc(CSc2nc3ncc(Br)cc3[nH]2)c1	.	-9%	.	.	.	.
C=CC(=O)N1CCC(Oc2cc3c(Nc4ccc(Cl)c(Cl)c4F)ncnc3cc2OC)CC1	-19%	?	.	.	.	.
CC[C@H]1OC(=O)[C@H](C)[C@@H](O[C@H]2C[C@@](C)(OC)[C@@H](O)[C@H](C)O2)[C@H](C)[C@@H](O[C@@H]2O[C@H](C)C[C@H](N(C)C)[C@H]2O)[C@@](C)(O)C[C@@H](C)[C@@H]2N[C@@H](COCCOC)OC([C@H]2C)[C@]1(C)O	-1%	4%[57.5 µM]	.	.	.	.
Cc1ccccc1NS(=O)(=O)c1ccc2[nH]cc(C(=O)NC(C)c3ccccc3)c(=O)c2c1 (stereo unspecified)	40µM*	-15%	i	-5%	i	i
Cc1oc2ncnc(N3CCOCC3)c2c1C(=O)Nc1ccc(Br)cc1F	-9%	89µM*	i	-3%	i	i
